LNCaP diff act = activators of LNCaP prostate cell differentiation, primary screen, flow cytometry side scatter; AID 795, 2007; side scatter shift, % at 10 µM; 24,000 compounds, 0.56% hits; 4 d;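 active = side scatter shift above 30%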;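 note: androgen-responsive LNCaP prostate cancer cells in charcoal-stripped serum medium; higher shift means more granular cells and more differentiation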
QS inhibitor = S. aureus quorum sensing inhibitors, primary screen, RNAIII-GFP reporter, flow cytometry; S. aureus RN6390 RNAIII-GFP reporter, AIP-induced, flow cytometry 3 h; inhibition, % at 2 µM; 24,000 compounds, 0.3% hits; AID 527, 2006;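 active = share of bacteria positive for the green fluorescent reporter and its mean brightness both inhibited by 50% or more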
Each line names hits and unclear results; the compound was inactive in the other large screens. Rows were chosen to be rich in hits. Some 0.91% of all compounds tested hit in one or more screens of this group.

CC(=O)c1c(C)nc(-c2ccc3c(c2)OCO3)n1O	none
CCN(CC)CCn1c(=N)n(CCO)c2ccccc21	none
COc1ccc(CCNC(=O)C2CCN(Cc3nc(-c4ccccc4C)oc3C)CC2)cc1OC	none
O=C(CN1C(=O)CCSc2ccccc21)Nc1ccc2c(c1)OCCO2	none
CCOc1ccccc1N(C(=O)Cn1nnnc1-c1ccc(C)o1)C(CC)C(=O)NC(C)(C)C (stereo unspecified)	none
Cn1cc(/C=N/n2cnc3sc4c(c3c2=O)CCCC4)c2ccccc21	QS inhibitor 68
CCN1CCCC1CNC(=O)c1nn(-c2ccc(C)cc2)c(=O)c2c1c1ccccc1n2C (stereo unspecified)	LNCaP diff act 32
COC(=O)c1cc(-c2ccccc2)sc1NC(=O)c1cc(C)on1	LNCaP diff act 35
Cn1c(=O)c2c(nc(Sc3n[nH]c(N)n3)n2Cc2ccccc2Cl)n(C)c1=O	none
CC(C)Cc1nc2oc3c(N4CCN(CCO)CC4)ncnc3c2c2c1CCCC2	LNCaP diff act 32
Cn1c(=O)c2c3c(sc2n2c(SCc4ccccc4)nnc12)CCCC3	QS inhibitor 64
COc1ccc2c(c1)CCc1c(C(=O)Nc3cc(C)n(Cc4ccc(Cl)cc4)n3)noc1-2	LNCaP diff act 62
Cc1ccc(NC(=O)COC(=O)c2ccn(C)n2)cc1	none
N#Cc1c(NC(NC(=O)c2ccco2)C(=O)c2ccccc2)sc2c1CCCC2 (stereo unspecified)	QS inhibitor 84
CC1CCCC(NC(=O)c2ccc3c(=O)n(CC4CCCO4)c(=O)[nH]c3c2)C1C (stereo unspecified)	none
Cc1cc(C)nc(N2CCC(C(=O)Nc3ccc(Oc4ccccc4)cc3)CC2)n1	LNCaP diff act 33
Cc1c(O)c(CN2CCCC(C)C2)cc2c3c(c(=O)oc12)CCC3 (stereo unspecified)	none
CSC(=O)CC(=O)NC(=O)c1ccccc1	none
COC(=O)c1ccc2c(=O)n(Cc3ccco3)c(SCC(=O)Nc3ccc(C)c(Cl)c3)nc2c1	LNCaP diff act 34
CC(=O)OC(Cn1ccnc1)c1ccccc1 (stereo unspecified)	none
CCOc1cccc2cc(-c3nnc(NCc4ccco4)s3)c(=O)oc12	none
O=C(Nc1ccc(-c2noc(CCc3ccccc3)n2)cc1)c1cccnc1	none
COc1cc(NC(=O)c2cc(C)on2)cc(OC)c1OC	none
O=C(CN1C(=O)CC(c2ccco2)Sc2ccccc21)Nc1ccc2c(c1)OCCO2 (stereo unspecified)	QS inhibitor 83
CC(C)N1CCC2(CC1)N=C(c1ccc3c(c1)OCO3)CC(c1cc(Cl)ccc1O)N2 (stereo unspecified)	LNCaP diff act 34
Cc1ccccc1-c1nc(CN2CCC(C(=O)NCCC3=CCCCC3)CC2)c(C)o1	LNCaP diff act 34
COc1ccc(N(CC(=O)Nc2nc3ccc(C)cc3s2)S(=O)(=O)c2c(C)nn(C)c2C)cc1	QS inhibitor 66
CCOc1ccc(C(=O)N2CCC(C(=O)c3ccc4c(c3)OCCO4)CC2)cc1	none
Cc1cccc(C(=O)N2CCC(n3nnc4cc(F)ccc43)CC2)c1	none
CCc1ccccc1S(=O)(=O)Cc1ccc(C(=O)N2CCN(c3ccccn3)CC2)o1	none
Cc1ccc(C)c(NC(=O)C2CC(O)CN2C(=O)OC(C)(C)C)c1 (stereo unspecified)	none
COc1ccc(-c2oc3ncn(CCN4CCOCC4)c(=N)c3c2-c2ccc(OC)cc2)cc1	LNCaP diff act 34, QS inhibitor 53
Cc1ccc(S(=O)(=O)c2c(C)nn(C(C)(C)C)c2OC(=O)C2CCCC2)cc1	none
Cn1nc(-c2ccc(Cl)cc2)c2cc(C(=O)N3CCC(N4CCCCC4)CC3)sc21	none
CC1(C)CC(=O)c2cc(OCC(=O)NCCCN3CCN(c4ccc(F)cc4)CC3)ccc2O1	none
CCN(CC)CC(=O)Nc1ccc(-c2nc3cc(NC(=O)CN(CC)CC)ccc3o2)cc1	LNCaP diff act 42
CSc1nnc2n(CCc3ccccc3)c(=O)c3c4c(sc3n12)CCCC4	none
CCOc1ccc(N(CC(=O)N2CC=C(c3ccccc3)CC2)S(=O)(=O)c2c(C)noc2C)cc1	QS inhibitor 53
Cc1ccc2c(c1)NC(=O)C(CC(=O)NCCCN1CCCCC1)O2 (stereo unspecified)	none
CCOc1cccc2cc(-c3cn4cc(C)ccc4n3)c(=O)oc12	LNCaP diff act 57
Cc1ccccc1-c1nc(CN2CCC(C(=O)NC3CCN(Cc4ccccc4)CC3)CC2)c(C)o1	LNCaP diff act 48
N=c1n(CCO)c2ccccc2n1CCOc1ccc(Cl)cc1Cl	LNCaP diff act 39
COC(=O)c1ccccc1NC(=O)CN1CCC(n2nnc3cc(F)ccc32)CC1	LNCaP diff act 30
COc1ccc(N(CC(=O)N2CC=C(c3ccccc3)CC2)S(=O)(=O)c2c(C)noc2C)cc1	none
CCc1ccc(N/C(SCc2cccc(F)c2)=C(/C#N)C(=O)NCc2ccco2)cc1	QS inhibitor 65
Cc1ccc(-n2nc(C(=O)N3CCN(C)CC3)c3c4ccccc4n(C)c3c2=O)cc1	none
CCCC(=O)Nc1ccc(-c2nc3cc(C)c(C)cc3o2)cc1	none
COCCNC(=O)CC(NS(=O)(=O)c1ccc(NC(C)=O)cc1)C(C)C (stereo unspecified)	LNCaP diff act 31
COCCNC(=O)CSc1nc2cc(OC)c(OC)cc2c(=O)n1Cc1ccco1	none
COc1ccc(N(CC(=O)NCc2cccnc2)S(=O)(=O)c2c(C)nn(C)c2C)cc1	none
CCCCOC(=O)C1CCCC(C(=O)OCCCC)N1 (stereo unspecified)	none
Cc1cc(C)nc(N2CCC(C(=O)NCc3cccc(C(F)(F)F)c3)CC2)n1	none
Cc1nn(C(C)(C)C)c(OC(=O)C2CCCC2)c1S(=O)(=O)c1ccccc1	QS inhibitor 89
COc1ccc2c(c1)CCc1c(C(=O)Nc3ccn(Cc4ccc(C)cc4)n3)noc1-2	none
Cc1ccccc1C(=O)c1cccn1CC(=O)NCCN1CCN(c2cccc(C)c2C)CC1	none (no result: LNCaP diff act)
O=C(Nc1nc2ccccc2s1)C1CC(=O)N(c2ccc(Br)cc2)C1 (stereo unspecified)	none (no result: LNCaP diff act)
COc1cccc(CNC(=O)C2CCCN(S(=O)(=O)c3c(C)n[nH]c3C)C2)c1 (stereo unspecified)	none
OCCN1CCN(c2ncnc3ccc(Br)cc23)CC1	none
CCCCCCNC(=O)CC(NS(=O)(=O)c1ccc(NC(C)=O)cc1)C(C)C (stereo unspecified)	none
COc1ccc(N(CC(=O)Nc2cccc(OC)c2)S(=O)(=O)c2c(C)nn(C)c2C)cc1	none
Cn1c(=O)c2c3c(sc2n2c(SCC(=O)c4ccc(Cl)cc4)nnc12)COC(C)(C)C3	none
CC(C)Cc1cc(C(=O)NCCCN2CCOCC2)no1	none
CC(=O)Nc1sc2c(c1C#N)CCCCC2	none
Cc1ccc2c(c1)NC(=O)C(CC(=O)NCCCN1CCN(c3cc(Cl)ccc3C)CC1)O2 (stereo unspecified)	LNCaP diff act 44
CCC(C(=O)N1CCc2ccccc2C1)n1nc(C)n2c(cc3occc32)c1=O (stereo unspecified)	none
Cn1cc(C2NC(=O)c3c(sc4c3CCCC4)N2)c2ccccc21 (stereo unspecified)	none
Cc1csc(NC(=O)CSc2nnc(Cn3c(=O)sc4ccccc43)n2-c2ccccc2)n1	none
CCc1ccc(NC(=O)c2cc(-c3ccco3)on2)cc1	none
COc1ccc(-c2nc(C#N)c(NCCCN3CCOCC3)o2)cc1	none
CCOC(=O)N1CCN(C(=O)Cn2ncn3nc(-c4cccs4)cc3c2=O)CC1	none
Cc1ccccc1-c1nc(CN2CCC(C(=O)O)CC2)c(C)o1	none
COc1c(S(=O)(=O)n2nc(C)cc2C)ccc(Cl)c1Cl	none

Screening results as filed in PubChem.
